# Target: T1, ERG (Homo sapiens, UniProt P11308 1-479)
# T1 sequence: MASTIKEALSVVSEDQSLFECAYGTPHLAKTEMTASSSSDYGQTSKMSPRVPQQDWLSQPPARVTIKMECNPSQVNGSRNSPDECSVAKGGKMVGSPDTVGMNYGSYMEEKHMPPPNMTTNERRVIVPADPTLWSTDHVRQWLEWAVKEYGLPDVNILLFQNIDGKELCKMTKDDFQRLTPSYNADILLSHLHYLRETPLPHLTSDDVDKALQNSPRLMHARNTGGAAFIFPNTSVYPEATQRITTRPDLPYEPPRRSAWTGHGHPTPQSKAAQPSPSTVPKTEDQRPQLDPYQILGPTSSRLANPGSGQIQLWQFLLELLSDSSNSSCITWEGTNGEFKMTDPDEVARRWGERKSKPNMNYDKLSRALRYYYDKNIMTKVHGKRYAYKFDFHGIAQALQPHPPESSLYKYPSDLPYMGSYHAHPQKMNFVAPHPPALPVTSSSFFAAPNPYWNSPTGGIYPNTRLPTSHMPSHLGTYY
# Assay: DAPPL (digital affinity profiling via proximity ligation, sequencing); 10 mM Tris-HCl pH 7.5, 50 mM NaCl, 1 mM DTT, 4% glycerol, room temperature, 30 min; GST-TFs on glutathione beads, 16-mer random dsDNA library, 0.1% formaldehyde crosslink after washing; high values mean tight binding
# Conditions: protein: recombinant; tags: N-terminal GST; dsDNA, one strand shown
# How it was run: (§1)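 The binding signal reported is, for every hexamer, its read frequency for a factor over its read frequency for the tag-only sample. Reads came from pools of yeast-expressed, GST-fused human transcription factors on glutathione beads, barcoded with DNA and mixed with that sample, which were incubated with 200 nmole of a random double-stranded 16-mer DNA library in Tris/NaCl/DTT/glycerol buffer at room temperature for 30 min. After washing, the pools were crosslinked with 0.1% formaldehyde, proximity-ligated with BsaI/T4 ligase for 1 h at 37 °C, PCR-amplified and sequenced on an Illumina NextSeq500.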
row,Sequence,binding signal
1,TAGAAA,"1.04 fold enrichment (6-mer frequency, TF over GST control)"
2,GTTTTG,"1.25 fold enrichment (6-mer frequency, TF over GST control)"
3,TCCGTC,"1.49 fold enrichment (6-mer frequency, TF over GST control)"
4,CAAACT,"1.12 fold enrichment (6-mer frequency, TF over GST control)"
5,GACTAC,"1.07 fold enrichment (6-mer frequency, TF over GST control)"
6,ACTCAT,"1.16 fold enrichment (6-mer frequency, TF over GST control)"
7,TATAGA,"1 fold enrichment (6-mer frequency, TF over GST control)"
8,TTAAAT,"1.11 fold enrichment (6-mer frequency, TF over GST control)"
9,TCGTTC,"1.27 fold enrichment (6-mer frequency, TF over GST control)"
10,TGTAGC,"1.11 fold enrichment (6-mer frequency, TF over GST control)"
11,CACATT,"1.15 fold enrichment (6-mer frequency, TF over GST control)"
12,CAGCTT,"1.2 fold enrichment (6-mer frequency, TF over GST control)"
13,AATTCA,"1.33 fold enrichment (6-mer frequency, TF over GST control)"
14,ATGGAC,"1.16 fold enrichment (6-mer frequency, TF over GST control)"
15,TACTCG,"1.14 fold enrichment (6-mer frequency, TF over GST control)"
16,TGGTAG,"1 fold enrichment (6-mer frequency, TF over GST control)"
17,GGTACT,"1.24 fold enrichment (6-mer frequency, TF over GST control)"
18,TAGAAG,"1.19 fold enrichment (6-mer frequency, TF over GST control)"
19,CTAGGC,"1.13 fold enrichment (6-mer frequency, TF over GST control)"
20,CGCTCT,"1.21 fold enrichment (6-mer frequency, TF over GST control)"

row,Sequence,binding signal
1,GTCCCG,"1.22 fold enrichment (6-mer frequency, TF over GST control)"
2,ACCTGA,"1.12 fold enrichment (6-mer frequency, TF over GST control)"
3,TACGCA,"1.15 fold enrichment (6-mer frequency, TF over GST control)"
4,CACGCG,"1.18 fold enrichment (6-mer frequency, TF over GST control)"
5,GTTCCC,"1.25 fold enrichment (6-mer frequency, TF over GST control)"
6,CCACTG,"1.23 fold enrichment (6-mer frequency, TF over GST control)"
7,TTATAG,"1.04 fold enrichment (6-mer frequency, TF over GST control)"
8,CCGGCA,"1.53 fold enrichment (6-mer frequency, TF over GST control)"
9,CTTTAG,"1.12 fold enrichment (6-mer frequency, TF over GST control)"
10,TCCGGA,"3.19 fold enrichment (6-mer frequency, TF over GST control)"
11,ATGTCA,"1.17 fold enrichment (6-mer frequency, TF over GST control)"
12,AATTCT,"1.31 fold enrichment (6-mer frequency, TF over GST control)"
13,TCTGAC,"1.16 fold enrichment (6-mer frequency, TF over GST control)"
14,GAATCC,"1.18 fold enrichment (6-mer frequency, TF over GST control)"
15,CGTCCC,"1.37 fold enrichment (6-mer frequency, TF over GST control)"
16,TCTTCA,"1.16 fold enrichment (6-mer frequency, TF over GST control)"
17,AACTAT,"1.36 fold enrichment (6-mer frequency, TF over GST control)"
18,CGAAGC,"1.23 fold enrichment (6-mer frequency, TF over GST control)"
19,CCTGCC,"1.3 fold enrichment (6-mer frequency, TF over GST control)"
20,ATTGCT,"1.25 fold enrichment (6-mer frequency, TF over GST control)"

# Target: ELF1 (Homo sapiens, UniProt P32519 1-619)
# Assay: as above
# Conditions: protein: recombinant; tags: N-terminal GST; dsDNA, one strand shown
# How it was run: as §1
# ELF1, sequence (P32519 whole entry): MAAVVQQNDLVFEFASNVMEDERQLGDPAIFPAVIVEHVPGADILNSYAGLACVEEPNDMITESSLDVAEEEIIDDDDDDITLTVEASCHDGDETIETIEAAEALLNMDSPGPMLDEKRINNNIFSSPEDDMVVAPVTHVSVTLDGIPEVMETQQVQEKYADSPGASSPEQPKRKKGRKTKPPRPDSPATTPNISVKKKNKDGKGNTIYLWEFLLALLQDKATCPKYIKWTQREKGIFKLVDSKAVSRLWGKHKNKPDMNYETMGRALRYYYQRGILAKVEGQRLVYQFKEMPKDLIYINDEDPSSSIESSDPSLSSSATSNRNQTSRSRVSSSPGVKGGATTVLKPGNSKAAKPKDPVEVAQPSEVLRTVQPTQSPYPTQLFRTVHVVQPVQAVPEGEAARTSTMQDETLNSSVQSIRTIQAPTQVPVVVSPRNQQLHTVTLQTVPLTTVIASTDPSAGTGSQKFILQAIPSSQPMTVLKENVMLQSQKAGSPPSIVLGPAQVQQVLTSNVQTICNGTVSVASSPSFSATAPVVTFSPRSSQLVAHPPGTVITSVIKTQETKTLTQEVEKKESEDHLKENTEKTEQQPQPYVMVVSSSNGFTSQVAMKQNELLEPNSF
row,Sequence,binding signal
1,TAGAAA,"1.09 fold enrichment (6-mer frequency, TF over GST control)"
2,GTTTTG,"1.23 fold enrichment (6-mer frequency, TF over GST control)"
3,TCCGTC,"1.36 fold enrichment (6-mer frequency, TF over GST control)"
4,CAAACT,"1.17 fold enrichment (6-mer frequency, TF over GST control)"
5,GACTAC,"1.15 fold enrichment (6-mer frequency, TF over GST control)"
6,ACTCAT,"1.33 fold enrichment (6-mer frequency, TF over GST control)"
7,TATAGA,"1.13 fold enrichment (6-mer frequency, TF over GST control)"
8,TTAAAT,"1.19 fold enrichment (6-mer frequency, TF over GST control)"
9,TCGTTC,"1.15 fold enrichment (6-mer frequency, TF over GST control)"
10,TGTAGC,"1.2 fold enrichment (6-mer frequency, TF over GST control)"
11,CACATT,"1.21 fold enrichment (6-mer frequency, TF over GST control)"
12,CAGCTT,"1.26 fold enrichment (6-mer frequency, TF over GST control)"
13,AATTCA,"1.31 fold enrichment (6-mer frequency, TF over GST control)"
14,ATGGAC,"1.26 fold enrichment (6-mer frequency, TF over GST control)"
15,TACTCG,"1.34 fold enrichment (6-mer frequency, TF over GST control)"
16,TGGTAG,"1.05 fold enrichment (6-mer frequency, TF over GST control)"
17,GGTACT,"1.32 fold enrichment (6-mer frequency, TF over GST control)"
18,TAGAAG,"1.23 fold enrichment (6-mer frequency, TF over GST control)"
19,CTAGGC,"1.14 fold enrichment (6-mer frequency, TF over GST control)"
20,CGCTCT,"1.3 fold enrichment (6-mer frequency, TF over GST control)"

row,Sequence,binding signal
1,GTCCCG,"1.24 fold enrichment (6-mer frequency, TF over GST control)"
2,ACCTGA,"1.14 fold enrichment (6-mer frequency, TF over GST control)"
3,TACGCA,"1.2 fold enrichment (6-mer frequency, TF over GST control)"
4,CACGCG,"1.23 fold enrichment (6-mer frequency, TF over GST control)"
5,GTTCCC,"1.28 fold enrichment (6-mer frequency, TF over GST control)"
6,CCACTG,"1.28 fold enrichment (6-mer frequency, TF over GST control)"
7,TTATAG,"1.2 fold enrichment (6-mer frequency, TF over GST control)"
8,CCGGCA,"1.29 fold enrichment (6-mer frequency, TF over GST control)"
9,CTTTAG,"1.19 fold enrichment (6-mer frequency, TF over GST control)"
10,TCCGGA,"2.3 fold enrichment (6-mer frequency, TF over GST control)"
11,ATGTCA,"1.16 fold enrichment (6-mer frequency, TF over GST control)"
12,AATTCT,"1.32 fold enrichment (6-mer frequency, TF over GST control)"
13,TCTGAC,"1.28 fold enrichment (6-mer frequency, TF over GST control)"
14,GAATCC,"1.13 fold enrichment (6-mer frequency, TF over GST control)"
15,CGTCCC,"1.36 fold enrichment (6-mer frequency, TF over GST control)"
16,TCTTCA,"1.33 fold enrichment (6-mer frequency, TF over GST control)"
17,AACTAT,"1.29 fold enrichment (6-mer frequency, TF over GST control)"
18,CGAAGC,"1.34 fold enrichment (6-mer frequency, TF over GST control)"
19,CCTGCC,"1.31 fold enrichment (6-mer frequency, TF over GST control)"
20,ATTGCT,"1.24 fold enrichment (6-mer frequency, TF over GST control)"

# Target: T2, EHF (Homo sapiens, UniProt Q9NZC4 1-300)
# T2 sequence: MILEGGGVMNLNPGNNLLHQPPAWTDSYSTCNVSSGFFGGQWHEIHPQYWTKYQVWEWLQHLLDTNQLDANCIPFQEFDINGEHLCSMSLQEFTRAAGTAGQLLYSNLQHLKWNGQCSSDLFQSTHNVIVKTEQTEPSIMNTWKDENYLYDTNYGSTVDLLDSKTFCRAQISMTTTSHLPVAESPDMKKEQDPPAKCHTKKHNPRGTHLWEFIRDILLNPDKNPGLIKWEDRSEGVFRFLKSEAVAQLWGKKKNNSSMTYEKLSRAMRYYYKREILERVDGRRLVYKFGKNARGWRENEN
# Assay: as above
# Conditions: protein: recombinant; tags: N-terminal GST; dsDNA, one strand shown
# How it was run: as §1
row,Sequence,binding signal
1,TAGAAA,"1.07 fold enrichment (6-mer frequency, TF over GST control)"
2,GTTTTG,"1.15 fold enrichment (6-mer frequency, TF over GST control)"
3,TCCGTC,"1.41 fold enrichment (6-mer frequency, TF over GST control)"
4,CAAACT,"1.15 fold enrichment (6-mer frequency, TF over GST control)"
5,GACTAC,"1.12 fold enrichment (6-mer frequency, TF over GST control)"
6,ACTCAT,"1.25 fold enrichment (6-mer frequency, TF over GST control)"
7,TATAGA,"1.07 fold enrichment (6-mer frequency, TF over GST control)"
8,TTAAAT,"1.14 fold enrichment (6-mer frequency, TF over GST control)"
9,TCGTTC,"1.23 fold enrichment (6-mer frequency, TF over GST control)"
10,TGTAGC,"1.16 fold enrichment (6-mer frequency, TF over GST control)"
11,CACATT,"1.23 fold enrichment (6-mer frequency, TF over GST control)"
12,CAGCTT,"1.22 fold enrichment (6-mer frequency, TF over GST control)"
13,AATTCA,"1.27 fold enrichment (6-mer frequency, TF over GST control)"
14,ATGGAC,"1.21 fold enrichment (6-mer frequency, TF over GST control)"
15,TACTCG,"1.16 fold enrichment (6-mer frequency, TF over GST control)"
16,TGGTAG,"1.11 fold enrichment (6-mer frequency, TF over GST control)"
17,GGTACT,"1.25 fold enrichment (6-mer frequency, TF over GST control)"
18,TAGAAG,"1.15 fold enrichment (6-mer frequency, TF over GST control)"
19,CTAGGC,"1.01 fold enrichment (6-mer frequency, TF over GST control)"
20,CGCTCT,"1.21 fold enrichment (6-mer frequency, TF over GST control)"

# — publication PMC7862700, “An all-to-all approach to the identification of sequence-specific readers for epigenetic DNA modifications on cytosine”
